# Compounds without any hit were thinned out: in the full panel of roughly 83,000, 20% have a hit.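 Note: values are percent growth. 100 is the growth of untreated cells, values between 100 and 0 indicate rising inhibition; between -100 and 0 indicates cell death.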 A number with no mark means an inactive call. Activity calls are given as the source filed them. The calls were made as follows: active = growth percent below 10; inactive = the rest.
# Test system: NCI-H322M lung
# Test: NCI-60 one-dose screen, 48 h (100 = growth as untreated, 0 = no growth, -100 = all killed)
# Conditions: 10 µM
row,Structure (SMILES),growth
1,Oc1[nH]c2ccc(Cl)cc2c1/C=c1/ccc2c(c1)N=C(c1cc(F)cc(F)c1)N=2,93.2%
2,COc1ccc2c(c1)C(=O)c1c-2c(=O)n(CCCN(C)C)c2cc(OC)c(OC)cc12,80%
3,CCCCCCCCCCCCCCCCN(C(C)c1ccccc1)S(=O)(=O)c1ccc(OC)c(N)c1 (stereo not drawn),128%
4,COc1ccc2c(c1)C(=O)c1c-2c(OCCN(C)C)nc2ccccc12,-5.17% (active)
5,CO/N=C(/C(=O)NC1C(=O)N2C(C(=O)O)=C(COC(N)=O)CSC12)c1ccco1 (stereo not drawn),100%
6,CC/C(=C(/c1ccc(OCCN(C)C)cc1)c1ccc(OC(=O)CCC(=O)c2c(C)[nH]c(/C=C3\N=C(c4ccc[nH]4)C=C3OC)c2C)cc1)c1ccccc1,75.3%
7,COc1ccc2c(c1)O/C(=C\c1ncc([N+](=O)[O-])n1C)C2=O,2.34% (active)
8,COc1ccc(/C=C2/CN(C(=O)c3ccccc3F)C/C(=C\c3ccc(OC)cc3)C2=O)cc1,82.9%
9,O=C(Nc1cccc(-n2cc(-c3ccncc3)c(-c3cc(O)cc(Cl)c3)n2)c1)c1ccc(N2CCOCC2)c(C(F)(F)F)c1,43.5%
10,COc1ccc(/C=C2/CN(CCC#N)C/C(=C\c3ccc(OC)cc3)C2=O)cc1,76%
11,Nc1ncn([C@@H]2O[C@H](CO)[C@@H](O)[C@H]2O)c(=O)n1,15.9%
12,COc1cccc(C(=O)Nc2ccc(CN3CCc4nc5cc(OC)c(OC)cc5cc43)cc2)c1,61.7%
13,CC(C)=CCc1cc(O)cc2c1OC(C=C(C)C)C1=C2C(=O)C2=C(C1=O)S(=O)(=O)CCN2 (stereo not drawn),5.2% (active)
14,N=C(N)c1ccc(-c2ccc(-c3ccccc3)o2)nc1,91.7%
15,COc1ccc2nc3cc(Cl)ccc3c(NCCNCC(C)O)c2c1 (stereo not drawn),25.8%
16,N#CCCN1C/C(=C/c2ccc(Br)cc2)C(=O)/C(=C/c2ccc(Br)cc2)C1,-23.2% (active)
17,O=C(Nc1ccncc1)C(=O)c1cn(S(=O)(=O)c2cccc3ccccc23)c2ccccc12,86%
18,CCn1cc(C(=O)O)c(=O)c2cnc(N3CCCC3)nc21,97.3%
19,Cc1ccc(NC(=O)Nc2c(Cl)cccc2Cl)cn1,119%
20,Cc1ccc(NC(=O)CSc2nc3ccccc3c(=O)n2CCc2ccccc2)c(C(=O)O)c1,90.9%

row,Structure (SMILES),growth
1,O=C(Nc1ccccc1)Nc1cccc(-n2cc(-c3ccncc3)c(-c3ccc(O)c(Cl)c3)n2)c1,43.3%
2,COc1ccc(-c2nc(-c3nc4ccc(OC)cc4[nH]3)cc3c2[nH]c2ccccc23)cc1,48.2%
3,COc1ccc(-c2nc(-c3nc4cc(Cl)c(Cl)cc4[nH]3)c3ccccn23)cc1,48.4%
4,COc1ccc(/C=C2/CN(C(=O)c3ccc(C)cc3)C/C(=C\c3ccc(OC)cc3)C2=O)cc1,90.2%
5,COc1cc(-c2cc(/C=C/C(=O)c3ccc(F)c(F)c3)[nH]n2)cc(OC)c1OC,74.1%
6,COc1ccc(/C(=C2\O[C@@H]([C@H]3COC(C)(C)O3)[C@H]3OC(C)(C)O[C@@H]23)c2cc(OC)c(OC)c(OC)c2)cc1O,34.8%
7,CS(=O)(=O)Nc1ccc(Nc2c3ccccc3nc3cc([N+](=O)[O-])ccc23)cc1,62.6%
8,CCN(CC)CCC(=O)Nc1cccc2c1C(=O)c1c(c(O)c3ccccc3c1O)C2=O,56.7%
9,COc1ccc(-c2nsc3c2NC(=O)CC3c2ccc(F)cc2)cc1 (stereo not drawn),39.6%
10,N=c1c2c(-c3ccccc3)c(-c3ccccc3)n(Cc3ccccc3)c2ncn1CCCO,34.4%
11,CC(C)(C#N)Nc1ccccc1,124%
12,Cc1cc(O)c(C(C)(C)C)cc1Sc1cc(C(C)(C)C)c(O)cc1C,81.6%
13,CC/C(=C(/c1ccc(OCCN(C)C)cc1)c1ccc(OC(=O)CCCCC(=O)c2c(C)[nH]c(/C=C3\N=C(c4ccc[nH]4)C=C3OC)c2C)cc1)c1ccccc1,72.2%
14,C[N+](C)(C)c1ncnc2nc[nH]c12,67%
15,Cc1cc(N(CCCNc2ccnc3cc(Cl)ccc23)Cc2cccs2)nc(Cl)n1,72.9%
16,N#CCCN(NC(=O)OCc1ccccc1)C(=O)OCc1ccccc1,109%
17,CSc1nn(-c2ccccc2)c2ncnc(Oc3ccccc3)c12,88.6%
18,CCCCOc1ccc(NC(=O)Nc2nnc(C)s2)cc1,103%
19,O=C1OCC2=C1C(c1cccc(Br)c1)c1cc3c(cc1N2CCO)CCC3 (stereo not drawn),36.8%

# Test system: HOP-62 NSCLC
# Test: as above
# Conditions: 10 µM
row,Structure (SMILES),growth
1,Oc1[nH]c2ccc(Cl)cc2c1/C=c1/ccc2c(c1)N=C(c1cc(F)cc(F)c1)N=2,58.7%
2,COc1ccc2c(c1)C(=O)c1c-2c(=O)n(CCCN(C)C)c2cc(OC)c(OC)cc12,51.4%
3,CCCCCCCCCCCCCCCCN(C(C)c1ccccc1)S(=O)(=O)c1ccc(OC)c(N)c1 (stereo not drawn),117%
4,COc1ccc2c(c1)C(=O)c1c-2c(OCCN(C)C)nc2ccccc12,30.8%
5,CO/N=C(/C(=O)NC1C(=O)N2C(C(=O)O)=C(COC(N)=O)CSC12)c1ccco1 (stereo not drawn),112%
6,CC/C(=C(/c1ccc(OCCN(C)C)cc1)c1ccc(OC(=O)CCC(=O)c2c(C)[nH]c(/C=C3\N=C(c4ccc[nH]4)C=C3OC)c2C)cc1)c1ccccc1,28%
7,COc1ccc2c(c1)O/C(=C\c1ncc([N+](=O)[O-])n1C)C2=O,-20% (active)
8,COc1ccc(/C=C2/CN(C(=O)c3ccccc3F)C/C(=C\c3ccc(OC)cc3)C2=O)cc1,75.8%
9,O=C(Nc1cccc(-n2cc(-c3ccncc3)c(-c3cc(O)cc(Cl)c3)n2)c1)c1ccc(N2CCOCC2)c(C(F)(F)F)c1,-2.19% (active)
10,COc1ccc(/C=C2/CN(CCC#N)C/C(=C\c3ccc(OC)cc3)C2=O)cc1,-38% (active)
11,Nc1ncn([C@@H]2O[C@H](CO)[C@@H](O)[C@H]2O)c(=O)n1,2.42% (active)
12,COc1cccc(C(=O)Nc2ccc(CN3CCc4nc5cc(OC)c(OC)cc5cc43)cc2)c1,81%
13,CC(C)=CCc1cc(O)cc2c1OC(C=C(C)C)C1=C2C(=O)C2=C(C1=O)S(=O)(=O)CCN2 (stereo not drawn),35%
14,N=C(N)c1ccc(-c2ccc(-c3ccccc3)o2)nc1,91.8%
15,COc1ccc2nc3cc(Cl)ccc3c(NCCNCC(C)O)c2c1 (stereo not drawn),19%
16,N#CCCN1C/C(=C/c2ccc(Br)cc2)C(=O)/C(=C/c2ccc(Br)cc2)C1,-59.4% (active)
17,O=C(Nc1ccncc1)C(=O)c1cn(S(=O)(=O)c2cccc3ccccc23)c2ccccc12,95.1%
18,CCn1cc(C(=O)O)c(=O)c2cnc(N3CCCC3)nc21,108%
19,Cc1ccc(NC(=O)Nc2c(Cl)cccc2Cl)cn1,107%
20,Cc1ccc(NC(=O)CSc2nc3ccccc3c(=O)n2CCc2ccccc2)c(C(=O)O)c1,94.4%

row,Structure (SMILES),growth
1,O=C(Nc1ccccc1)Nc1cccc(-n2cc(-c3ccncc3)c(-c3ccc(O)c(Cl)c3)n2)c1,77.7%
2,COc1ccc(-c2nc(-c3nc4ccc(OC)cc4[nH]3)cc3c2[nH]c2ccccc23)cc1,53.9%
3,COc1ccc(-c2nc(-c3nc4cc(Cl)c(Cl)cc4[nH]3)c3ccccn23)cc1,-11.7% (active)
4,COc1ccc(/C=C2/CN(C(=O)c3ccc(C)cc3)C/C(=C\c3ccc(OC)cc3)C2=O)cc1,89.7%
5,COc1cc(-c2cc(/C=C/C(=O)c3ccc(F)c(F)c3)[nH]n2)cc(OC)c1OC,78.7%
6,COc1ccc(/C(=C2\O[C@@H]([C@H]3COC(C)(C)O3)[C@H]3OC(C)(C)O[C@@H]23)c2cc(OC)c(OC)c(OC)c2)cc1O,48.5%
7,CS(=O)(=O)Nc1ccc(Nc2c3ccccc3nc3cc([N+](=O)[O-])ccc23)cc1,19.2%
8,CCN(CC)CCC(=O)Nc1cccc2c1C(=O)c1c(c(O)c3ccccc3c1O)C2=O,47.9%
9,COc1ccc(-c2nsc3c2NC(=O)CC3c2ccc(F)cc2)cc1 (stereo not drawn),44.3%
10,N=c1c2c(-c3ccccc3)c(-c3ccccc3)n(Cc3ccccc3)c2ncn1CCCO,52.9%
11,CC(C)(C#N)Nc1ccccc1,108%
12,Cc1cc(O)c(C(C)(C)C)cc1Sc1cc(C(C)(C)C)c(O)cc1C,62%
13,CC/C(=C(/c1ccc(OCCN(C)C)cc1)c1ccc(OC(=O)CCCCC(=O)c2c(C)[nH]c(/C=C3\N=C(c4ccc[nH]4)C=C3OC)c2C)cc1)c1ccccc1,77.9%
14,C[N+](C)(C)c1ncnc2nc[nH]c12,98%
15,Cc1cc(N(CCCNc2ccnc3cc(Cl)ccc23)Cc2cccs2)nc(Cl)n1,41.1%
16,N#CCCN(NC(=O)OCc1ccccc1)C(=O)OCc1ccccc1,120%
17,CSc1nn(-c2ccccc2)c2ncnc(Oc3ccccc3)c12,96.7%
18,CCCCOc1ccc(NC(=O)Nc2nnc(C)s2)cc1,102%
19,O=C1OCC2=C1C(c1cccc(Br)c1)c1cc3c(cc1N2CCO)CCC3 (stereo not drawn),28.4%

# — PubChem BioAssay (NCI)
